This excerpt belongs to a sample that is enriched for hits.
NSD2 block = NSD2 (human) methyltransferase inhibition | inhibition, % at 12.5 µM | 44,000 compounds, 0.07% hits | NSD2-SET H3K36me1 DELFIA fluorescence, biochemical | O96028; in the data active means inhibition above about 54%, passing the limit was not always enough;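 further: inhibitors reduce the monomethyl H3K36 fluorescence signal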
Target sequence (O96028 whole entry, looked up): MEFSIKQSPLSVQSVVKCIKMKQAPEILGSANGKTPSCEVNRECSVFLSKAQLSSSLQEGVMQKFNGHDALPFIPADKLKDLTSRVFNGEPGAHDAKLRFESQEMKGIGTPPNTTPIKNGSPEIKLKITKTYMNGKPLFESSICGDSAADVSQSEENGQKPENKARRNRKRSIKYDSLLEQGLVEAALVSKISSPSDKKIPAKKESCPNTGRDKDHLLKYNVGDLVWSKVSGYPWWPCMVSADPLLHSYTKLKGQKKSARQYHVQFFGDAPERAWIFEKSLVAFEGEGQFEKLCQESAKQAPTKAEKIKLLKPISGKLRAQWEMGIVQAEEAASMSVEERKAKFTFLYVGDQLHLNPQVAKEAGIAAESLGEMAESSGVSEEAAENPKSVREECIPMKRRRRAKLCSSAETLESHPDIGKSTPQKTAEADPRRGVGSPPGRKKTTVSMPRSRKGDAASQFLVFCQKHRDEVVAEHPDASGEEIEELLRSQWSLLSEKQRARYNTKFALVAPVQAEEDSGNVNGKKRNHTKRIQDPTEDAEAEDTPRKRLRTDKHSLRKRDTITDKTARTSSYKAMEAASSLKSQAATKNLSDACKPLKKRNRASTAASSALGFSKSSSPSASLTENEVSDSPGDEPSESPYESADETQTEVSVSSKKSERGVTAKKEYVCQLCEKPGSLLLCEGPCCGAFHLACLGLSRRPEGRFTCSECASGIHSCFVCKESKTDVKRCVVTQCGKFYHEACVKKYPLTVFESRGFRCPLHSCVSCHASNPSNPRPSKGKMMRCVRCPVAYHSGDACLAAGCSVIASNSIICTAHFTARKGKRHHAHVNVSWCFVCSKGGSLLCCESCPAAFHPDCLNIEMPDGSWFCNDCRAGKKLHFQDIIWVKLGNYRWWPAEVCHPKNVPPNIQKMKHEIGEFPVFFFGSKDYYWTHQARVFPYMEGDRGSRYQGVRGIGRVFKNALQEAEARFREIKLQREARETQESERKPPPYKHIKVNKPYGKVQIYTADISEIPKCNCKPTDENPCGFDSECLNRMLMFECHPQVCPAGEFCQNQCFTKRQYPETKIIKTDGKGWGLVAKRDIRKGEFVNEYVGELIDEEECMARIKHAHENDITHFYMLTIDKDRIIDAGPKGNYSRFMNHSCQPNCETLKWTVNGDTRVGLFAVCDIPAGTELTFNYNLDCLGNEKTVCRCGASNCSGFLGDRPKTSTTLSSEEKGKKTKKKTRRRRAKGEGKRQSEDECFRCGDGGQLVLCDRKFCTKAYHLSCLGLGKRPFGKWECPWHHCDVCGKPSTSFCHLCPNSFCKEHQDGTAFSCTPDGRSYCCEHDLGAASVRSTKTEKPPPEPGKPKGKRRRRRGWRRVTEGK
Numbers stand for hits; n = inactive.

SMILES	NSD2 block
CC12CC(c3ccoc3)OC(=O)C1CCC1(C)C2C2OC(=O)C1(O)C1OC21 (configuration not stated)	n
CC(C)(C)CC(=O)NCc1ccc(S(N)(=O)=O)cc1	n
COc1c(-c2ccc(O)cc2)oc2cc(O)cc(O)c2c1=O	n
O=c1c(O[C@@H]2OC[C@H](O)[C@H](O)[C@H]2O)c(-c2ccc(O)cc2)oc2cc(O)cc(O)c12	72
O=C(Nc1cc(F)ccc1F)N[C@@H]1C=C[C@@H](CC(=O)N2CCc3ccccc3C2)O[C@H]1CO	n
C[C@H]1CN([C@@H](C)CO)S(=O)(=O)c2ccc(-c3ccncc3)cc2O[C@@H]1CN(C)C(=O)c1ccc2c(c1)OCO2	n
COc1ccc(CN(C)C[C@@H]2Oc3ccc(NC(=O)CCC(F)(F)F)cc3CC(=O)N([C@H](C)CO)C[C@H]2C)cc1	n
C[C@@H]1CN([C@H](C)CO)C(=O)c2cc(NC(=O)Nc3ccc(F)cc3)ccc2O[C@H]1CN(C)Cc1ccc(C(=O)O)cc1	n
Cc1noc(C)c1S(=O)(=O)N(C)C[C@@H]1Oc2ccc(NC(=O)NC3CCCCC3)cc2CC(=O)N([C@@H](C)CO)C[C@@H]1C	n
C[C@@H]1O[C@@H](Oc2cc(O)c3c(=O)c(O[C@@H]4O[C@@H](C)[C@H](O)[C@@H](O[C@@H]5OC[C@@H](O)[C@H](O)[C@H]5O)[C@H]4O[C@@H]4O[C@H](CO)[C@@H](O)[C@H](O)[C@H]4O)c(-c4ccc(O)c(O)c4)oc3c2)[C@H](O)[C@H](O)[C@H]1O	n
COCC#Cc1ccc2c(c1)O[C@H](CN(C)CC1CCOCC1)[C@H](C)CN([C@H](C)CO)S2(=O)=O	n
COc1ccc(NC(=O)N(C)C[C@H]2Oc3ncc(C#CC(C)C)cc3C(=O)N([C@@H](C)CO)C[C@H]2C)cc1	n
O=c1c(OC2OCC(O)C(O)C2O)c(-c2ccc(O)c(O)c2)oc2cc(O)cc(O)c12 (configuration not stated)	60
C[C@@H]1CCCCO[C@@H](CN(C)Cc2ccc(C(=O)Nc3ccccc3N)cc2)[C@@H](C)CN([C@H](C)CO)C(=O)c2cc(NC(=O)Nc3ccc(C(F)(F)F)cc3)ccc2O1	n
CNC[C@@H]1Oc2ccc(NC(=O)NC3CCCCC3)cc2C(=O)N([C@H](C)CO)C[C@H]1C	n
C[C@H](CO)N1C[C@H](C)[C@H](CN(C)C(=O)CC2CC2)Oc2ncc(C#CC3(O)CCCC3)cc2C1=O	n
O=C(c1cc(C2CC2)[nH]n1)n1ccnc1	n
O=c1c(O[C@@H]2OC[C@H](O)[C@H](O)[C@H]2O)c(-c2ccc(O)c(O)c2)oc2cc(O)cc(O)c12	n
C[C@@H]1CN([C@H](C)CO)S(=O)(=O)c2ccc(C#Cc3cccc(F)c3)cc2O[C@@H]1CN(C)C(=O)NC1CCCCC1	n
C[C@H](CO)N1C[C@H](C)[C@H](CN(C)Cc2ccncc2)Oc2cc(-c3ccccc3)ccc2S1(=O)=O	n
Cc1cc(C(=O)Nc2cccc3c2O[C@H](CN(C)C(=O)Nc2cccc4ccccc24)[C@@H](C)CN([C@@H](C)CO)C3=O)n(C)n1	n
COC(=O)[C@@H](O)[C@H]1[C@@]2(C)C[C@]3(O)C4[C@@H](O[C@]56CC(=O)O[C@@H](c7ccoc7)[C@@]5(C)CCC([C@]46O)[C@]13C)[C@H]2O (some centres not stated)	76
CC(=O)O[C@@H]1CC2C(C)(C)C(=O)C3OC3[C@]2(C)C2CC[C@@]3(C)[C@H](c4ccoc4)OC(=O)C4OC43[C@@]21C (some centres not stated)	n
O=c1c(O[C@@H]2O[C@H](CO)[C@H](O)[C@H](O)[C@H]2O)c(-c2ccc(O)cc2)oc2cc(O)cc(O)c12	n

Screening results (PubChem)
